Here are results for 47 compounds from PubChem BioAssay AID894 (National Center for Advancing Translational Sciences (NCATS), 2007).

Several values for one entry are separate records, joined by “and”; a condition that tells them apart may be missing. Equal values may be shown once. Hit rate of the full screen: of about 150,000 compounds, about 6,500 (4.3%) were called active. Not shown: some 12% with an inconclusive outcome. For the sample, actives were picked, then their nearest neighbours and some compounds at random. A number with no mark means an inactive call. Calls follow the shape of the dose curve; as a rule, active = well fitted inhibition curve with a large enough effect (not every such curve was filed as active); inconclusive = small, poorly fitted or top-dose-only effect, or another doubt; inactive = no such curve, though single readings can be large or run the other way.
% is scaled to controls: 0 for no effect and ±100 for the full control effect; potency is read from the fitted curve at half-maximal effect.

15-hydroxyprostaglandin dehydrogenase [NAD(+)] (Homo sapiens), sequence (P15428 whole entry, looked up): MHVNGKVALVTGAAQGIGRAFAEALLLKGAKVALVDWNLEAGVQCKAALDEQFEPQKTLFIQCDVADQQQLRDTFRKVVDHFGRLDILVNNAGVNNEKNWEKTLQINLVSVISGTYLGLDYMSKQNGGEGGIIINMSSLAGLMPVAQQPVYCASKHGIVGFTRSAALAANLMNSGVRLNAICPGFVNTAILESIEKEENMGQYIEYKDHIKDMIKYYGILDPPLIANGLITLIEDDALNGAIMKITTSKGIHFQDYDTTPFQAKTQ

The assay has as its target 15-hydroxyprostaglandin dehydrogenase [NAD(+)] (Homo sapiens) (UniProt P15428). The assay is described as follows: qHTS Assay for Inhibitors of HPGD (15-Hydroxyprostaglandin Dehydrogenase). The note with it: purified HPGD, NADH fluorescence kinetic, PGE2 substrate; activity change, negative = inhibition: stronger effect = lower value. In short, it runs like this:
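NADH formation kinetics: reaction with 30 uM PGE2 and 1 mM NAD+ (final), 20 nM enzyme, Tris-HCl pH 8 with Tween 20, after 15 min compound preincubation at room temperature. Fluorescence change, last versus first of five reads.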
On the technique in general: qHTS replaces the single test concentration by a dilution series.
On to `Cc1ccc(CN2C(=O)N/C(=C/c3cc(C)n(-c4ccccn4)c3C)C2=O)cc1`, for which the activity change, negative = inhibition is -12.6%.
Take `COc1ccc(-c2oc3cc(OC)ccc3c2C(=O)c2ccc(C#N)cc2)cc1`: the activity change, negative = inhibition is -8.41%.
For the compound `CS(=O)(=O)N(Cc1ccccc1)c1ccc(C(=O)NN=C2CCCCCC2)cc1`, the activity change, negative = inhibition is -5.89%.
Regarding `c1c2c(cc3sc(N4CCCCC4)nc13)OCCO2`, the Potency was 25.1 µM (active).
For `Cc1cccc(N2C(=O)C3C(c4ccccc4)OC4(C(=O)c5ccccc5C4=O)C3C2=O)c1` (configuration not stated), the activity change, negative = inhibition is -4.94%.
On to `O=C(O)c1c(Br)c(Br)c(Br)c(Br)c1C1c2ccc(O)cc2Oc2cc(O)ccc21`, for which the Potency was 2.51 µM (active).
Turning to `CC(Nc1oc(-c2ccccc2)nc1-c1ccccc1)c1ccccc1` (configuration not stated), the activity change, negative = inhibition was 0.641% and -7.86%.
As for `CC(C)(C)c1ccc(Oc2ccc(N)cc2)cc1`, the Potency is 28.2 µM (active).
As for `CCc1nc2oc3ccccc3c(=O)c2c(=O)n1Cc1ccc(OC)cc1`, the Potency is 25.1 µM (active).
As to `COc1cc(Cl)c(S(=O)(=O)n2cnc(C)c2)cc1Cl`, the activity change, negative = inhibition is 0.989%.
In the case of `COc1cccc(NC(=S)NCCCN2CCOCC2)c1`, the activity change, negative = inhibition was -6.46%.
In the case of `CN(C)S(=O)(=O)c1cccc(C(=O)Nc2cccnc2)c1`, the activity change, negative = inhibition was -13.1%.
On to `N#C/C(=C\c1ccccc1)c1n[nH]c(Cn2cncn2)n1`, for which the Potency was 28.2 µM (active).
As to `Cc1ncn(C23CC4CC(CC(O)(C4)C2)C3)n1`, the activity change, negative = inhibition is -6.48%.
Take `COc1ccc(OCc2cn3c(C)cc(C)nc3n2)cc1`: the activity change, negative = inhibition was -7.95%.
For the compound `COc1ccc(/C=C/C(=O)c2ccc(NS(=O)(=O)c3ccc(C)cc3)cc2)cc1O`, the activity change, negative = inhibition was -19.9%.
With `CCC(C)(C)C1CCC(=NNC(=O)c2ccc(Br)o2)CC1` (configuration not stated), the activity change, negative = inhibition was -9.21%.
Same read-out and setting: the figure for `O=C(CN(Cc1ccccc1)C(=O)c1ccc2c(c1)OCCO2)NCc1ccc2c(c1)OCO2` is -6.78%.
For the compound `CCN(CC)C(=O)CSc1nc2ccccc2o1`, the activity change, negative = inhibition was -23.4%.
For the compound `CC(=O)c1cc(-c2ccccc2)n(CCC(=O)NC2CCCCCC2)c1C`, the activity change, negative = inhibition was -4.2%.
Regarding `COC(=O)c1cc2nc(-c3ccccc3)cc(C(F)(F)F)n2n1`, the activity change, negative = inhibition was -14.5%.
Same read-out and setting: the figure for `C=CCNCCCCOc1ccccc1` is -5.77%; for `Cc1ccc2[nH]c(=O)c(CC=C(Cl)Cl)c(C)c2c1` it is -6.58%.
For the compound `O=C(CN1CCN(c2ccc(O)cc2)CC1)Nc1cc(S(=O)(=O)N2CCOCC2)ccc1Cl`, the activity change, negative = inhibition was -5.21%.
In the case of `COc1ccc(S(=O)(=O)NC(C)C(=O)Nc2cccc([N+](=O)[O-])c2)cc1` (configuration not stated), the activity change, negative = inhibition is -10.4%.
For `COc1cc(Cl)c(C)cc1NC(=O)[C@@H]1CCCN1C(=O)c1cccs1`, the activity change, negative = inhibition is -4.97%.
Consider `CCc1ccccc1NC(=O)c1cccs1`, for which the activity change, negative = inhibition is -5.77%.
Turning to `CCOC(=O)c1nnn(-c2nonc2OC)c1-c1ccccc1`, the Potency was 8.91 µM (active).
Consider `COCCn1c(=S)[nH]c2cc(C(=O)NCCc3ccc(OC)c(OC)c3)ccc2c1=O`, for which the activity change, negative = inhibition was -4.68%.
As for `CN(Cc1ccccc1)c1nc2c(c(=O)[nH]c(=O)n2C)n1CCSc1nc2ccccc2[nH]1`, the activity change, negative = inhibition is -9.14%.
Same read-out and setting: the figure for `COc1ccc(-c2nc3c(c4c2C[C@H](c2ccccc2)OC4)CN(C(=O)C2CC2)CC3)c(C)c1` is -7.07%.
As to `Cc1ccc(/C=N\n2c(-c3ccccc3)n[nH]c2=S)s1`, the Potency is 11.2 µM (active).
On to `Cn1c(=NC(=O)CSCC(=O)N2CCCCC2)sc2ccccc21`, for which the Potency was 22.4 µM (active).
Consider `CCCCCCn1c(SCC(=O)c2ccccc2)nc2c1c(=O)[nH]c(=O)n2C`, for which the activity change, negative = inhibition was -21.9%.
On to `O=C(O)c1cc(Cl)c(Cl)cc1C(=O)Nc1cccc2ncccc12`, for which the activity change, negative = inhibition is -16.7%.
The same measure, in the same setting: as for `C=CCn1c(SCC(=O)Nc2nc3ccccc3s2)nnc1-c1ccccc1O`, the figure is -10.2%; as for `CC1CCCC(NC(=O)CSc2nccn2C)C1C` (configuration not stated), -27.8%.
Turning to `COc1cccc(/C=N/NC(=O)c2[nH]nc3c2CCc2ccccc2-3)c1O`, the Potency was 35.5 µM (active).
Consider `COCCCNC(=O)c1ccc2c(c1)ncn2-c1ccccc1OC`, for which the Potency is 11.2 µM (active).
With `O=C(NCCN1CCOCC1)c1ccc2c(c1)ncn2C1CCCC1`, the activity change, negative = inhibition is -2.32%.
Turning to `COc1ccc(C)cc1NC(=O)C(Sc1ccccc1)c1ccccc1` (configuration not stated), the activity change, negative = inhibition is -3.19%.
`COc1ccc(OC)c(-c2c(=O)n(OCc3ccccc3Br)c3ccccc3[n+]2[O-])c1`: the activity change, negative = inhibition was -7.2%.
In the case of `COc1ccc(/C=N/OCC(=O)N(Cc2ccccc2)c2ccccc2C(=O)O)cc1`, the activity change, negative = inhibition was -8.65%.
Consider `CC1=C(C)CC2C(=O)N(c3cccc4ccccc34)C(=O)C2C1` (configuration not stated), for which the Potency is 25.1 µM (active).
For the compound `COc1cc(C(=O)Nc2nccs2)cc(OC)c1OC`, the activity change, negative = inhibition is -15.1%.
Take `CC(=O)[C@H](C(c1ccccc1)N1CCOCC1)N1CCOCC1` (some centres not stated): the activity change, negative = inhibition is -6.44%.
In the case of `CCC(C)NC(=O)c1cc(Cl)ccc1OC` (configuration not stated), the activity change, negative = inhibition was -11.4%.
